Source: PubChem BioAssay (NCI)
This is part of a sample that, as a whole, favours compounds with a hit. Of some 83,000 tested, about 20% had one in any assay.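 The endpoint reported here, percent growth, reads 100 for growth as untreated, 0 for no net growth and -100 for all cells dead.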 Calls of active or inactive are those of the source. Rule for the calls: active = growth percent below 10; inactive = the rest.

Legend:
Assay in all cases: NCI-60 one-dose screen, 48 h (100 = growth as untreated, 0 = no growth, -100 = all killed)
Settings in all cases: 10 µM unless noted
HCT-15 colon = test system: HCT-15 colon
HT29 colon = test system: HT29 colon
SNB-75 CNS = test system: SNB-75 CNS
SNB-19 CNS = test system: SNB-19 CNS
PC-3 prostate = test system: PC-3 prostate
SK-MEL-5 melanoma = test system: SK-MEL-5 melanoma
UACC-62 melanoma = test system: UACC-62 melanoma
LOX IMVI melanoma = test system: LOX IMVI melanoma
SK-MEL-28 melanoma = test system: SK-MEL-28 melanoma
U251 CNS = test system: U251 CNS

Measured: growth

Nc1ncn([C@@H]2O[C@H](CO)[C@@H](O)C2(F)F)c(=O)n1
inactive: HCT-15 colon 52.2% | HT29 colon 70.1% | SNB-75 CNS 65% | SNB-19 CNS 58.9% | PC-3 prostate 63.6% | SK-MEL-5 melanoma 70.8% | UACC-62 melanoma 47.3% | LOX IMVI melanoma 34.5% | SK-MEL-28 melanoma 78.5%

Nc1nc2c(c3ncncc13)C(c1cccc(C(F)(F)F)c1)Cc1ncncc1-2 (configuration not stated)
active: HT29 colon 9.73% | SNB-75 CNS 8.31%
inactive: HCT-15 colon 27% | SNB-19 CNS 33.9% | PC-3 prostate 26.4% | SK-MEL-5 melanoma 21.1% | UACC-62 melanoma 43.4% | LOX IMVI melanoma 36.8% | SK-MEL-28 melanoma 63.7%

COc1cc2ncnc(-n3ncc4cc(NC(=O)Nc5ccccc5)ccc43)c2cc1OC
inactive: HCT-15 colon 21% | HT29 colon 29.1% | SNB-19 CNS 44.7% | SK-MEL-5 melanoma 40.2% | UACC-62 melanoma 23.9%
active: SNB-75 CNS -12.4% | PC-3 prostate -18.4% | LOX IMVI melanoma 1.66% | SK-MEL-28 melanoma -15.1%

COc1cc(OC)c(/C=C/c2ccc3ccccc3[n+]2C)c(OC)c1
active: HT29 colon 3.11% | SK-MEL-5 melanoma -74% | UACC-62 melanoma 0.263% | LOX IMVI melanoma -33.2% | SK-MEL-28 melanoma 9.89%
inactive: HCT-15 colon 77.5% | SNB-75 CNS 11.2% | U251 CNS 13.3% | PC-3 prostate 10.7%

CCOC(=O)c1c(C)oc2ncnc(Nc3ccc(C(=O)NCCc4ccccc4)cc3)c12
inactive: HCT-15 colon 92.3% | HT29 colon 58.9% | SNB-19 CNS 84.1% | PC-3 prostate 59.2% | SK-MEL-5 melanoma 85.6% | UACC-62 melanoma 95% | LOX IMVI melanoma 75.2% | SK-MEL-28 melanoma 87.9%
active: SNB-75 CNS 7.02%

CC(=O)C(CO)C(=O)Nc1ccccc1 (configuration not stated)
inactive: HCT-15 colon 98.8% | HT29 colon 101% | SNB-75 CNS 63.3% | SNB-19 CNS 101% | PC-3 prostate 102% | SK-MEL-5 melanoma 103% | UACC-62 melanoma 98.2% | LOX IMVI melanoma 83.7% | SK-MEL-28 melanoma 99.8%

CCOC(=O)C(C)C(C)(O)c1ccccc1 (configuration not stated)
inactive: HCT-15 colon 108% | HT29 colon 106% | SNB-75 CNS 87.5% | U251 CNS 107% | PC-3 prostate 99.9% | SK-MEL-5 melanoma 102% | UACC-62 melanoma 97.4% | LOX IMVI melanoma 93.8% | SK-MEL-28 melanoma 101%

COc1nc(OC)nc(-c2cc(C(=O)c3ccc(Br)cc3)n3cc(C)cc(C)c23)n1
active: SNB-75 CNS -32.2% | LOX IMVI melanoma 3.88%
inactive: HCT-15 colon 90.7% | HT29 colon 74.9% | SNB-19 CNS 28.9% | PC-3 prostate 72.5% | SK-MEL-5 melanoma 87.8% | UACC-62 melanoma 92.1% | SK-MEL-28 melanoma 84.7%

CCCCCCC(C(=O)OCC)(C(=O)OCC)C1CCCCCC1
inactive: HCT-15 colon 97.5% | HT29 colon 98.1% | SNB-75 CNS 83.7% | SNB-19 CNS 99.2% | PC-3 prostate 102% | SK-MEL-5 melanoma 100% | UACC-62 melanoma 101% | LOX IMVI melanoma 101% | SK-MEL-28 melanoma 106%

COc1ccc2cn3c4ccc(O)cc4[nH]c(=O)c3c2c1
active: HT29 colon -89.2% | U251 CNS 5%
inactive: HCT-15 colon 17.8% | SNB-19 CNS 19.7% | UACC-62 melanoma 34.9% | LOX IMVI melanoma 24.4% | SK-MEL-28 melanoma 24.8%

OCCN1CCN(CC/C=C2/c3ccccc3Sc3ccc(C(F)(F)F)cc32)CC1
inactive: HCT-15 colon 71.1% | HT29 colon 15.8% | SNB-75 CNS 56.5% | U251 CNS 41% | SK-MEL-5 melanoma 56.5% | UACC-62 melanoma 14.4% | LOX IMVI melanoma 65.5% | SK-MEL-28 melanoma 68%

COC(=O)c1cc(O)c2cc3c(cc2c1-c1cc(OC)c(OC)c(OC)c1)OCO3
active: HT29 colon -9.35% | SK-MEL-5 melanoma 3.09%
inactive: HCT-15 colon 23.6% | SNB-19 CNS 36.9% | U251 CNS 42.3% | UACC-62 melanoma 44.2% | LOX IMVI melanoma 29.7% | SK-MEL-28 melanoma 51.5%

Nc1nc2cc(O)ccc2n2cc3c(F)cccc3c12
inactive: HCT-15 colon 35.6% | HT29 colon 20.7% | SNB-19 CNS 35.9% | U251 CNS 32.8% | PC-3 prostate 42.2% | SK-MEL-5 melanoma 14.2% | UACC-62 melanoma 39% | LOX IMVI melanoma 34.9% | SK-MEL-28 melanoma 20%

CC(=O)N1CCN(CCNC(=O)n2cc(-c3ccncc3)c(-c3cc(O)cc(Cl)c3)n2)CC1
inactive: HCT-15 colon 51.1% | HT29 colon 21.7% | SNB-19 CNS 106% | U251 CNS 80.1% | PC-3 prostate 114% | SK-MEL-5 melanoma 63.6% | UACC-62 melanoma 27.8% | LOX IMVI melanoma 68.3% | SK-MEL-28 melanoma 31.4%

CCN(CC)c1ccc2nc3ccc(N=Nc4ccc(O)cc4)cc3[n+](-c3ccccc3)c2c1
inactive: HCT-15 colon 65.6% | HT29 colon 28.9% | SNB-19 CNS 73.3% | U251 CNS 44.1% | PC-3 prostate 48.3% | SK-MEL-5 melanoma 46.3% | UACC-62 melanoma 59.3% | LOX IMVI melanoma 36.5% | SK-MEL-28 melanoma 52.2%

Nc1nc(-c2cccc(Br)c2)cc(-c2cc3ccccc3oc2=O)n1
inactive: HCT-15 colon 106% | HT29 colon 117% | SNB-19 CNS 109% | U251 CNS 106% | PC-3 prostate 122% | SK-MEL-5 melanoma 89.7% | UACC-62 melanoma 101% | LOX IMVI melanoma 95.8% | SK-MEL-28 melanoma 126%

C=CN(C)S(C)(=O)=O
inactive: HT29 colon 72.1% | SNB-75 CNS 32.6% | SNB-19 CNS 50.1% | U251 CNS 19.2% | PC-3 prostate 16.9% | SK-MEL-5 melanoma 12.1% | UACC-62 melanoma 43% | LOX IMVI melanoma 29.7% | SK-MEL-28 melanoma 38.7%

Cc1ccc(C(=O)C(Br)C(Br)c2ccccc2)cc1 (configuration not stated)
inactive: HCT-15 colon 80.3% | HT29 colon 101% | SNB-75 CNS 82.9% | U251 CNS 82.7% | PC-3 prostate 108% | SK-MEL-5 melanoma 94.3% | UACC-62 melanoma 94.7% | LOX IMVI melanoma 66.6% | SK-MEL-28 melanoma 101%

CC(=O)Oc1cc2ccccc2cc1C(C)C
inactive: HCT-15 colon 99.1% | HT29 colon 114% | SNB-75 CNS 92.3% | U251 CNS 112% | PC-3 prostate 115% | UACC-62 melanoma 116% | LOX IMVI melanoma 109% | SK-MEL-28 melanoma 113%

CCCCN(CCC)CCCCCCCCCCN1CCCc2ccccc21
inactive: HCT-15 colon 78.8% | HT29 colon 21.8% | SNB-75 CNS 89% | U251 CNS 87.7% | PC-3 prostate 45.8% | SK-MEL-5 melanoma 98.8% | LOX IMVI melanoma 67.8% | SK-MEL-28 melanoma 118%

C=C1CCC2C3(C)COC(c4ccccc4)OC3CCC2(C)C1C/C=C1/C(=O)OCC1O (configuration not stated)
inactive: HCT-15 colon 61.9% | HT29 colon 54.1% | SNB-75 CNS 35.9% | U251 CNS 64.9% | UACC-62 melanoma 67.4% | LOX IMVI melanoma 72.6%

C=CCN(C)C
inactive: HCT-15 colon 113% | HT29 colon 113% | SNB-19 CNS 102% | U251 CNS 102% | PC-3 prostate 105% | SK-MEL-5 melanoma 108% | UACC-62 melanoma 101% | LOX IMVI melanoma 99.8% | SK-MEL-28 melanoma 110%

CCOc1ccc(Br)cc1/C=C(\C#N)c1ccc([N+](=O)[O-])cc1
inactive: HCT-15 colon 84.7% | HT29 colon 87.1% | SNB-75 CNS 22.1% | U251 CNS 67.3% | PC-3 prostate 71.2% | SK-MEL-5 melanoma 81.8% | UACC-62 melanoma 91.7% | LOX IMVI melanoma 87.8% | SK-MEL-28 melanoma 58.6%

Cc1c([C@H](C(Cl)Cl)[C@H](O)[C@H]2C[C@H](C)C(=O)O2)ccc2c1C(=O)[C@H]1[C@H]2C[C@@H](Br)[C@@]23O[C@@H](CO[C@H]2O)CC13C (some centres not stated)
inactive: HT29 colon 13.1% | SNB-75 CNS 58.4% | U251 CNS 14.4% | PC-3 prostate 30.4% | UACC-62 melanoma 26.6% | LOX IMVI melanoma 33.4% | SK-MEL-28 melanoma 47.6%
active: HCT-15 colon 7.63%

CCN(CC)CCOC(=O)c1cccnc1
inactive: HCT-15 colon 98.7% | HT29 colon 107% | SNB-75 CNS 79.6% | U251 CNS 97.7% | PC-3 prostate 99.7% | UACC-62 melanoma 103% | LOX IMVI melanoma 90.9% | SK-MEL-28 melanoma 98.4%

O=C(NC(=S)NNC(=S)NNc1ccccc1)c1ccccc1
active: SNB-75 CNS 4.67%
inactive: HCT-15 colon 54% | HT29 colon 81.2% | U251 CNS 48% | PC-3 prostate 32.6% | SK-MEL-5 melanoma 25.4% | UACC-62 melanoma 25.2% | LOX IMVI melanoma 48.3% | SK-MEL-28 melanoma 59.3%

CCCCCC(=C/c1ccccc1)/C=N/N=C(N)N
inactive: SNB-75 CNS 56.6% | PC-3 prostate 37.8%
active: HCT-15 colon -37.8% | HT29 colon -66.3% | SK-MEL-5 melanoma -91.5% | LOX IMVI melanoma -37.6% | SK-MEL-28 melanoma -90.2%

COc1cc(-c2nn(-c3ccc(NC(=O)c4ccc(Cl)c(Cl)c4)cc3)cc2-c2ccncc2)ccc1Cl
active: HT29 colon -14.7%
inactive: HCT-15 colon 10.9% | SNB-19 CNS 85.9% | U251 CNS 48.7% | PC-3 prostate 68.6% | SK-MEL-5 melanoma 64.8% | UACC-62 melanoma 64.4% | LOX IMVI melanoma 35.9% | SK-MEL-28 melanoma 67.8%

CCCCCN1CCN(C(CC(=O)c2ccccc2)C(=O)c2ccccc2)CC1 (configuration not stated)
inactive: HCT-15 colon 94.5% | HT29 colon 96.4% | SNB-75 CNS 100% | U251 CNS 92.6% | PC-3 prostate 92.6% | SK-MEL-5 melanoma 106% | LOX IMVI melanoma 82.8% | SK-MEL-28 melanoma 119%
